From PubChem BioAssay (Tox21)
“And” between values parts separate entries of the source, which are not always exact repeats. Equal values may be shown once. Values without a mark were called inactive. Inconclusive results are not listed. Entries that show only a call come without a potency. The source made the active and inactive calls. Unless noted, calls come from the whole dose curve; as a rule, active = well fitted curve in the direction sought with a large enough effect in the repeat runs; inconclusive = weak or mixed curves; inactive = no such curve, though single readings can be large; an effect the other way counts as inactive or inconclusive.

Columns and labels:
[1] = qHTS assay for small molecules that induce genotoxicity in human embryonic kidney cells expressing luciferase-tagged ATAD5 (AID 651632); note: nearly all actives have a fitted effect of over 15% in size
Summary of the method: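 ATAD5-luc HEK293T, 2,000 cells/well; cpd or DMSO pin-transferred; 16 hr, 37C/5% CO2; Amplite 30 min RT; luminescence.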

[2] = qHTS assay for small molecules that induce genotoxicity in human embryonic kidney cells expressing luciferase-tagged ATAD5 - cell viability (AID 651634; calls by dose curve; note: nearly all actives have a fitted effect of over 25% in size; note: potency is the fitted concentration of half-maximal effect)
Summary of the method: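 Fluorescence from CellTiter-Fluor, reporting protease activity within live cells, served as the viability read-out. HEK293T cells carrying luciferase-tagged ATAD5 had been treated with compound for 15.5 hr at 37C.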

[3] = qHTS assay for small molecule disruptors of the mitochondrial membrane potential (AID 720635); note: potency is the fitted concentration of half-maximal effect
Summary of the method: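 HepG2 cells (2,000/well) attached overnight at 37C, then took compound for 1 hr at 37C, 5% CO2. Mito-MPS dye was added for 30 min; fluorescence was read at 490/535 nm (monomers) and 540/590 nm (aggregates).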

[4] = qHTS assay to test for compound auto fluorescence at 460 nm (blue) in HepG2 cell free culture (AID 720685)
Summary of the method: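 Compound (23 nL) or DMSO pinned into cell-free MEM with 10% FBS; blue fluorescence read at 405/460 nm excitation/emission, expressed as auto-fluorescence equivalency to triamterene.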

[5] = qHTS assay for identifying genotoxic compounds that show differential cytotoxicity against isogenic chicken DT40 cell lines with known DNA damage response pathways - Rev3 mutant cell line (AID 743014); note: nearly all actives have a fitted effect of over 55% in size; note: potency is the fitted concentration of half-maximal effect
[6] = qHTS assay for identifying genotoxic compounds that show differential cytotoxicity against isogenic chicken DT40 cell lines with known DNA damage response pathways - Rad54/Ku70 mutant cell line (AID 743015); note: nearly all actives have a fitted effect of over 60% in size; note: potency is the fitted concentration of half-maximal effect
[7] = qHTS assay to identify small molecule antagonists of the androgen receptor (AR) signaling pathway - cell viability counter screen (AID 743033; note: nearly all actives have a fitted effect of over 45% in size; note: potency is the fitted concentration of half-maximal effect)
[8] = qHTS assay to identify small molecule antagonists of the thyroid receptor (TR) signaling pathway - cell viability counter screen (AID 743064); note: nearly all actives have a fitted effect of over 50% in size; note: potency is the fitted concentration of half-maximal effect
Summary of the method: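 Same-well viability check: GH3.TRE-Luc cells stimulated with 1 nM T3 alongside test compound for 23.5 h, followed by CellTiter-Fluor fluorescence.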

[9] = qHTS assay to identify small molecule antagonists of the thyroid receptor (TR) signaling pathway (AID 743065); note: nearly all actives have a fitted effect of over 55% in size; note: potency is the fitted concentration of half-maximal effect
Summary of the method: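 GH3.TRE-Luc rat pituitary cells carrying two TR response elements driving luciferase were plated for 4 h, given compound plus 1 nM T3 (final), and incubated 23.5 h at 37 C. ONE-Glo luminescence measured reporter inhibition; CellTiter-Fluor fluorescence tracked cytotoxicity.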

[10] = test system: thyroid hormone receptor (rat, GH3 cells); assay: qHTS assay to identify small molecule agonists of the thyroid receptor (TR) signaling pathway (AID 743066; calls by dose curve)
[11] = molecular target: Estrogen receptor (Homo sapiens) (UniProt P03372); assay: qHTS assay to identify small molecule antagonists of the estrogen receptor alpha (ER-alpha) signaling pathway (AID 743069; active = well fitted curve in the direction sought with a large enough effect in the signal ratio in the repeat runs, not every such curve was filed as active; the % refers to the signal ratio)
Summary of the method: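 Estradiol-stimulated ER-alpha-UAS-bla HEK293 cells, 18 hr compound exposure at 37C. LiveBLAzer B/G substrate, 2 hr RT, fluorescence read.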

[12] = qHTS assay to identify small molecule antagonists of the estrogen receptor alpha (ER-alpha) signaling pathway - cell viability counter screen (AID 743074; calls by dose curve;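 note: HEK293 cells carrying ER-alpha-UAS-bla reporter stimulated with 17beta-estradiol; nearly all actives have a fitted effect of over 45% in size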; note: potency is the fitted concentration of half-maximal effect)
[13] = molecular target: Estrogen receptor (Homo sapiens) (UniProt P03372); assay: qHTS assay to identify small molecule agonists of the estrogen receptor alpha (ER-alpha) signaling pathway (AID 743075; calls by dose curve;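 note: HEK293 GripTite cells with ER-alpha and UAS-driven beta-lactamase reporter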)
[14] = molecular target: Estrogen receptor (Homo sapiens) (UniProt P03372); assay: qHTS assay to identify small molecule agonists of the estrogen receptor alpha (ER-alpha) signaling pathway using the BG1 cell line (AID 743079); note: nearly all actives have a fitted effect of over 20% in size
[15] = molecular target: Peroxisome proliferator-activated receptor gamma (Homo sapiens) (UniProt P37231); assay: qHTS assay to identify small molecule agonists of the peroxisome proliferator-activated receptor gamma (PPARg) signaling pathway (AID 743094; active = well fitted activation curve with a large enough effect in the signal ratio in the repeat runs, not every such curve was filed as active; the % refers to the signal ratio)
Summary of the method: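 Beta-lactamase FRET fluorescence was the read-out after a 1 h room-temperature substrate step, following 17 h compound treatment at 37C of HEK293H cells expressing a UAS-driven bla reporter responsive to PPARg.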

[16] = molecular target: Nuclear receptor subfamily 1 group I member 2 (Rattus norvegicus) (UniProt Q9R1A7); assay: Rat pregnane X receptor (rPXR) activation by small molecules, qHTS assay (AID 1346983); conditions: rPXR luciferase reporter cells, One-Glo luminescence, 24 h; max activation: hits give high values; note: nearly all actives have a fitted effect of over 20% in size
Summary of the method: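 Cell-based rPXR luciferase reporter assay, 2,000 cells per well, rested 5hr at 37 C before compound addition in DMSO, then 24 hr at 37 C. One-Glo reagent was added and luminescence read after 30 min at room temperature.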

[17] = molecular target: Nuclear receptor subfamily 1 group I member 2 (Homo sapiens) (UniProt O75469); assay: CYP3A4 induction through human pregnane X receptor (PXR) by small molecules, qHTS assay (AID 1346984); note: nearly all actives have a fitted effect of over 40% in size; note: potency is the fitted concentration of half-maximal effect
Summary of the method: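 Luminescence readout: luciferase signal after One-Glo (30 min, room temperature), following 3 h at 37C with 3uM final Luciferin-IPA P450 substrate. Cells were DPX-2 (HepG2, PXR/CYP3A4-luc co-transfected) dosed for 24 h.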

[18] = molecular target: Nuclear receptor subfamily 1 group I member 2 (Homo sapiens) (UniProt O75469); assay: Human pregnane X receptor (PXR) activation by small molecules, qHTS assay (AID 1346985); note: nearly all actives have a fitted effect of over 40% in size
Summary of the method: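 DPX-2 cells (HepG2 co-transfected with a PXR response element and a CYP3A4-promoter luciferase construct) were seeded at 2,000 per well, rested 5 hr at 37C, then exposed to DMSO-dissolved compounds for 24 hr. Activation was read as luciferase luminescence.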

[19] = qHTS assay to test for compound auto fluorescence at 535 nm (green) in HEK293 cells (AID 720680)
[20] = qHTS assay for identifying genotoxic compounds that show differential cytotoxicity against isogenic chicken DT40 cell lines with known DNA damage response pathways - wild type cell line (AID 743012); note: nearly all actives have a fitted effect of over 60% in size; note: potency is the fitted concentration of half-maximal effect
Summary of the method: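 Wild type DT40, 300 cells/well, ~0.5 h settle at 37 C/5% CO2; compounds in DMSO added by pintool; 40 h at 37 C/5% CO2; CellTiter-Glo, 30 min RT; luminescence.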

Estrogen receptor (Homo sapiens), sequence (P03372 whole entry, looked up): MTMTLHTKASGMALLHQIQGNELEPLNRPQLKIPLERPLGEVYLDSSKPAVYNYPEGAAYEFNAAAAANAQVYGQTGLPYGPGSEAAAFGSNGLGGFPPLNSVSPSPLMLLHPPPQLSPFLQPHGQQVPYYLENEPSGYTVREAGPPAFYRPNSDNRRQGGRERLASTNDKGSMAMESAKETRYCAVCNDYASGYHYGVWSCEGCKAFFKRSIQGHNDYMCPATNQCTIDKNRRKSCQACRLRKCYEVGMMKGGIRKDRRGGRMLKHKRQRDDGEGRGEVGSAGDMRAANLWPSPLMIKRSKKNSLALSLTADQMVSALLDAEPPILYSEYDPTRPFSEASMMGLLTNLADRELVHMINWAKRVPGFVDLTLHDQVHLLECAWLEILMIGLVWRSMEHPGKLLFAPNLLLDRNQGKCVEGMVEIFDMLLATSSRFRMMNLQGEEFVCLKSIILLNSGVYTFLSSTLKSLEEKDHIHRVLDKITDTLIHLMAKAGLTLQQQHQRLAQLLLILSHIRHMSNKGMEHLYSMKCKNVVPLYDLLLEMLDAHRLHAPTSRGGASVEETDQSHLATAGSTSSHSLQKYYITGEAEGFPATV
Peroxisome proliferator-activated receptor gamma (Homo sapiens), sequence (P37231 whole entry, looked up): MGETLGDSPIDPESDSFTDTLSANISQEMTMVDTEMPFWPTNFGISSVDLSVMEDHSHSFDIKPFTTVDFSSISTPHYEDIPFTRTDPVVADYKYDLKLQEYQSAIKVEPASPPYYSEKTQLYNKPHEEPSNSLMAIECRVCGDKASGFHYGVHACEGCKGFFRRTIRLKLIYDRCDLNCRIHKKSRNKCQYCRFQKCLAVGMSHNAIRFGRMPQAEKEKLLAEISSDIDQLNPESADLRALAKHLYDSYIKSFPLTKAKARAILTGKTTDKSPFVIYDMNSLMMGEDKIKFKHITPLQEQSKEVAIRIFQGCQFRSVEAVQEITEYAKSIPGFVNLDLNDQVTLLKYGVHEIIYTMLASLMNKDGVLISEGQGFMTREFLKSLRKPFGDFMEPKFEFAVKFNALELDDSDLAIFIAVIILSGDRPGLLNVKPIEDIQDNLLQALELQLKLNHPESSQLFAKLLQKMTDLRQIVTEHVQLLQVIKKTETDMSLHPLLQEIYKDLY
Nuclear receptor subfamily 1 group I member 2 (Rattus norvegicus), sequence (Q9R1A7 whole entry, looked up): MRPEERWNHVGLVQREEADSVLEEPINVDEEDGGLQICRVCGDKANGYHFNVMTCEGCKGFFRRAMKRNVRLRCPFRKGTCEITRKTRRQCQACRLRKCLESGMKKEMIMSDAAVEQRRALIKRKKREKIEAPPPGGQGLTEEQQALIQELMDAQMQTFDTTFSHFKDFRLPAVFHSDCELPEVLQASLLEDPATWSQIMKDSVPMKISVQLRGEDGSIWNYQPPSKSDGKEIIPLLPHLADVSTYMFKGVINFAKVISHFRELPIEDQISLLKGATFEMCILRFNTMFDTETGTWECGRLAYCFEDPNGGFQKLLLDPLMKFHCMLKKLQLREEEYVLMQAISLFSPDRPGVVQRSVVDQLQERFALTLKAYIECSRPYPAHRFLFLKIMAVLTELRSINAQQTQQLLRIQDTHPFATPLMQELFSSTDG

SMILES | Potency [1] | Potency [2] | Potency [3] | Potency [4] | Potency [5] | Potency [6] | Potency [7] | Potency [8] | Potency [9] | Potency [10] | Potency [11] | Potency [12] | Potency [13] | Potency [14] | Potency [15] | max activation [16] | Potency [17] | Potency [18] | Potency [19] | Potency [20]
CC(=O)Oc1ccc2c3c1O[C@H]1[C@@H](OC(C)=O)C=C[C@H]4[C@@H](C2)N(C)CC[C@@]341 | inactive | inactive | inactive | inactive | inactive | inactive | inactive | inactive | inactive | inactive | inactive | inactive | inactive | inactive | inactive | 0.899% | inactive | inactive |  | 
O=C(CCl)c1ccc(Oc2ccc(C(=O)CCl)cc2)cc1 | inactive | inactive | inactive | inactive | 29.8 µM (active) |  | inactive | inactive | inactive | inactive | inactive | inactive | inactive |  |  | 7.38% | inactive | inactive | inactive | 26.6 µM (active)
O=[N+]([O-])c1cc(I)c(O)c(I)c1 | inactive | 23.7 µM (active) | 13.3 µM (active) | inactive |  |  | inactive | 26.6 µM (active) | 21.1 µM (active) |  |  |  |  |  |  | -2.81% | inactive | inactive | inactive | 
CCNC(C)Cc1cccc(C(F)(F)F)c1 (configuration not stated) | inactive | inactive |  |  |  |  | inactive | inactive | inactive | inactive | inactive | inactive | inactive | inactive | inactive | -1.05% | inactive | inactive | inactive | inactive
COC1=CC=C2[C@H]3Cc4ccc(OC)c5c4[C@@]2(CCN3C)[C@H]1O5 |  | inactive | inactive | inactive | inactive | inactive | inactive | inactive | inactive | inactive | inactive | inactive | inactive | inactive | inactive | -7.33% | inactive | inactive | inactive | inactive
NCC(O)c1cccc(O)c1 (configuration not stated) | inactive | inactive | inactive | inactive | inactive | inactive | inactive | inactive | inactive | inactive | inactive | inactive | inactive | inactive | inactive | -2.06% | inactive | inactive | inactive | inactive
CC(Cc1ccccc1)NC=O (configuration not stated) | inactive | inactive | inactive | inactive | inactive | inactive | inactive | inactive | inactive | inactive |  | inactive |  |  | inactive | 0.0916% | inactive | inactive | inactive | inactive
CCC(=O)O[C@@](Cc1ccccc1)(c1ccccc1)[C@@H](C)CN(C)C | inactive | inactive | inactive | inactive | inactive | inactive |  |  | inactive | inactive |  | inactive |  |  |  | 0.731% | inactive | inactive |  | inactive
CNC(C)C(O)c1ccc(O)cc1 (configuration not stated) | inactive |  | inactive | inactive |  | inactive | inactive | inactive | inactive | inactive | inactive | inactive | inactive | inactive | inactive | -2.76% and -1.51% | inactive | inactive | inactive | inactive
CC(=O)O[C@H]1C[C@H](O[C@H]2[C@@H](O)C[C@H](O[C@H]3[C@@H](O)C[C@H](OC4CC[C@@]5(C)[C@H](CC[C@@H]6[C@@H]5CC[C@]5(C)[C@@H](C7=CC(=O)OC7)CC[C@]65O)C4)O[C@@H]3C)O[C@@H]2C)O[C@H](C)[C@H]1O[C@@H]1O[C@H](CO)[C@@H](O)[C@H](O)[C@H]1O (some centres not stated) | inactive |  | 0.393 µM (active) | inactive | 0.473 µM (active) | 0.596 µM (active) | 0.107 µM (active) | inactive | inactive | inactive |  | 0.0674 µM (active) | inactive |  |  | -3.5% | inactive | inactive | inactive | 0.473 µM (active)
O=S(=O)(O)c1cc(O)ccc1O | inactive | inactive | inactive | inactive | inactive | inactive | inactive | inactive | inactive | inactive |  | inactive |  |  |  |  |  |  | inactive | inactive
Cc1ccccc1-n1c(CF)nc2ccc(N)cc2c1=O |  |  | inactive | inactive | inactive |  | inactive | inactive | inactive | inactive |  | inactive |  |  | inactive | -3.24% | 7.08 µM (active) | inactive | inactive | 
CC(C)(O)[C@@H]1[C@H]2OC(=O)[C@@H]1[C@]1(O)C[C@H]3O[C@]34C(=O)O[C@H]2[C@]14C | inactive | inactive |  |  | inactive | inactive | inactive | inactive | inactive | inactive |  | inactive |  |  |  | -2.48% | inactive | inactive | inactive | inactive
CCC1(CC)C(=O)NC(=O)N(C)C1=O |  |  | inactive |  | inactive | inactive | inactive | inactive | inactive | inactive | inactive | inactive | inactive | inactive | inactive | -3.02% | inactive | inactive | inactive | inactive
